Laboratory results reported in PubChem BioAssay (NCATS).
Inconclusive results are not listed. Calls of active or inactive are those of the source. The call rests on the fitted dose curve; in most records, active means well fitted inhibition curve with a large enough effect; inconclusive means small, poorly fitted or top-dose-only effect; inactive means flat fitted curve, though single readings scatter.

How the values were obtained:
Test in all cases: qHTS profiling for inhibitors of Plasmodium falciparum proliferation (AID 504749); further: nearly all actives have a fitted effect of over 60% in size
Conditions in all cases: P. falciparum in erythrocytes, SYBR Green DNA, 72 h; series mostly up to 28.7 µM
P94_40 = tested on: P94_40
How it was run: (§1)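 P. falciparum-infected erythrocytes (0.3% parasitemia, 2.5% hematocrit) incubated with compound 72 h at 37 C, 5% CO2. Parasite DNA detected by SYBR Green after lysis, overnight at room temperature; normalised to 0.29 uM artemisinin and DMSO.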

PAD = tested on: PAD
How it was run: as §1

PC15 = tested on: PC15
How it was run: as §1

PC26 = tested on: PC26
How it was run: as §1

PC49 = tested on: PC49
How it was run: as §1

SC27B = tested on: SC27B
How it was run: as §1

TAB109 = tested on: TAB109
How it was run: as §1

TAB113 = tested on: TAB113
How it was run: as §1

TAB165 = tested on: TAB165
How it was run: as §1

W2 = tested on: W2
How it was run: as §1

Measured: Potency
Potency means the concentration at half of the fitted maximal effect.

OCl
inactive: all assays above

CO/N=C(\C(=O)N[C@@H]1C(=O)N2C(C(=O)[O-])=C(C[n+]3cccc4c3CCC4)CS[C@H]12)c1csc(N)n1
not listed: TAB113
inactive: all other assays above

CC(C)(C)CC(C)(C)c1ccc(OCCO)cc1
not listed: TAB165
inactive: all other assays above

CNC(=O)c1c(I)c(C(=O)NCC(=O)Nc2c(I)c(C(=O)O)c(I)c(C(=O)NCCO)c2I)c(I)c(N(C)C(C)=O)c1I
not listed: TAB109
inactive: all other assays above

O=C1c2ccccc2C(=O)c2c1ccc(O)c2O
inactive: all assays above

C=CCCCCCCCCC(=O)OC
inactive: all assays above

OCC(O)CO
inactive: all assays above

CCc1ncnc2cc(OC)c(OC)cc12
inactive: all assays above

C[Si](C)(C)O[Si](C)(C)C
inactive: all assays above

FC(F)OC(Cl)C(F)(F)F (centres undefined)
inactive: all assays above

Oc1ccc(Cl)c2c1CCC2
inactive: all assays above

C=C1C(CCl)(CCl)C2(Cl)C(Cl)C(Cl)C1(Cl)C2(Cl)Cl (centres undefined)
active: P94_40 2.51 µM | PAD 0.708 µM | PC15 2 µM | PC26 1.9 µM | PC49 3.98 µM | SC27B 1.78 µM | TAB109 3.16 µM | TAB113 2.82 µM | TAB165 1.78 µM | W2 0.849 µM

C=CCN1CCCC1CNC(=O)c1cc(S(N)(=O)=O)cc(OC)c1OC (centres undefined)
inactive: all assays above

CC(C)Cc1ccc([C@@H](C)C(=O)NS(C)(=O)=O)cc1
not listed: TAB109
inactive: all other assays above

COc1cc(C)c(/C=C/C(C)=C/C=C/C(C)=C/C(=O)O)c(C)c1C
inactive: all assays above

O=C(O)[C@H]1C(=CCO)O[C@H]2CC(=O)N12
inactive: all assays above

CCCCCCOC(=O)c1cccnc1
inactive: all assays above

O=C1CCC(c2ccccc2)(C2CCN(Cc3ccccc3)CC2)C(=O)N1 (centres undefined)
active: W2 6.75 µM
not listed: TAB109
inactive: all other assays above

COc1ccc(/C=C/C(=O)O)cc1
inactive: all assays above

O=C(Nc1ccc(O)cc1)c1ccccc1O
not listed: TAB113 | TAB165
inactive: all other assays above

O=C(O)CCC(=O)c1ccc(-c2ccccc2)cc1
inactive: all assays above

CCCOC(=O)c1ccccc1O
not listed: TAB109 | W2
inactive: all other assays above

FC(F)(F)C(F)(F)C(F)(F)C(F)(F)C(F)(F)F
inactive: all assays above

CC/C(=C(/CC)c1ccc(OP(=O)(O)O)cc1)c1ccc(OP(=O)(O)O)cc1
inactive: all assays above

O=C1c2ccccc2CN2C(=O)c3ccccc3CN12
inactive: all assays above

CC(=O)Nc1ccc(OC(C)=O)cc1
inactive: all assays above

FC(F)(F)C(F)(F)C(F)(F)C(F)(F)C(F)(F)C(F)(F)F
inactive: all assays above

COC(=O)CC[C@H](N)C(=O)O
inactive: all assays above

CN1c2c(nc(N)[nH]c2=O)NCC1CNc1ccc(C(=O)NC(CCC(=O)O)C(=O)O)cc1 (centres undefined)
not listed: TAB113
inactive: all other assays above

CCOc1ccc(NC(=S)Nc2ccc(OCC)cc2)cc1
inactive: all assays above

CCCCC/C=C\C/C=C\C/C=C\CCCCC(=O)O
not listed: TAB113
inactive: all other assays above

O=C(NNCNNC(=O)c1ccncc1)c1ccncc1
inactive: all assays above

CN(C)CCCSc1ccccc1NC(=O)/C=C/c1ccccc1
active: W2 6.01 µM
not listed: TAB109
inactive: all other assays above

CC(CC=O)CCCC(C)(C)O (centres undefined)
inactive: all assays above

C[C@H](N)C(=O)N[C@@H](C)P(=O)(O)O
not listed: TAB109
inactive: all other assays above

Nc1ccc(N=Nc2ccccc2)c(N)n1
not listed: TAB109
inactive: all other assays above

CC(C)C1=CC2=CC[C@@H]3[C@](C)(CCC[C@@]3(C)C(=O)O)[C@H]2CC1
not listed: PC26
inactive: all other assays above

O.O.O.O.O.O.O.O=S(=O)([O-])[O-].[Co+2]
inactive: P94_40 | PAD | PC15
active: PC49 7.94 µM | SC27B 7.94 µM | TAB109 7.94 µM | TAB113 6.31 µM | TAB165 10 µM | W2 5.36 µM

CCOC(=O)c1cc(-c2ccccc2)nc2ccc(C)cc12
not listed: TAB109 | TAB113
inactive: all other assays above

OCCOCCOCCO
not listed: PC26
inactive: all other assays above

C#C[C@]1(O)CC[C@@H]2[C@H]3CCC4=CC(=O)CC[C@H]4[C@H]3C(=C)C[C@@]21CC
not listed: PC26 | W2
inactive: all other assays above
